Activity calls are given as the source filed them.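 The calls were made as follows: active = cell survival after UV exposure 2 SD above solvent-only control wells at 10 µM, confirmed on one or two repeats; inactive = the rest.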
Assay: protection of CHO cells from pyrene-fatty acid UV killing, primary screen, phospholipid biosynthesis inhibitor project, ZR-82 cells, Analyticon library, screen 2 (AID 1347383);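 also: survival reflects blocked phospholipid synthesis cutting uptake of the phototoxic fatty acid; compound and fatty acid exposure 3 h then viability read next day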
Settings: ZR-82 CHO cells, CellTiter Blue, at 10 µM; peroxisome-deficient CHO-K1 variant, with DGAT-1, DGAT-2 and ACAT inhibitors unless noted

**Q.** Which outcome does the source give for `C/C=C(\C)[C@H](O)[C@H](C)/C=C(C)/C=C/C/C(C)=C/Cc1[nH]c(OC)c(OC)c(=O)c1C` here?
**A.** inactive

**Q.** For `CC1(C)OC1COc1c2occc2cc2ccc(=O)oc12` (stereo not drawn), which outcome is on record?
**A.** inactive

**Q.** Which outcome does the source give for `COc1ccc(C23C=C4C5CC6(O)CC7N(CCC57c5ccc(OC)c(OC)c5)C4(CC2NCC3)O6)cc1OC` (stereo not drawn) here?
**A.** inactive

**Q.** For `Oc1cc(O)cc(/C=C/c2ccc(O)cc2O)c1`, which outcome is on record?
**A.** inactive

**Q.** With `C/C=C1/CN2C3CC1C(CO)C2Cc1c3[nH]c2ccccc12` (stereo not drawn) as the compound, how does the outcome read?
**A.** inactive

**Q.** For `CC[C@H]1CN2CC[C@H]1C[C@H]2[C@H](O)c1ccnc2ccc(OC)cc12`, which outcome is on record?
**A.** inactive

**Q.** For `CO[C@@H]1[C@@H](O)[C@H](C)O[C@@H](O[C@H]2CC[C@]3(C)C4CC[C@]5(C)[C@H](C6=CC(=O)OC6)CC[C@]5(O)C4CC[C@@H]3C2)[C@H]1OC(C)=O` (stereo partly drawn), which outcome is on record?
**A.** inactive

**Q.** For `COc1ccc([C@@]23CC[C@@H](O)C[C@@H]2N(C)CC3)cc1OC`, which outcome is on record?
**A.** inactive

**Q.** With `CC(C)C(=O)O[C@H]1[C@@H]2[C@H](C)C(=O)O[C@@H]2C[C@@H](C)[C@@H]2C=CC(=O)[C@]21C` as the compound, how does the outcome read?
**A.** inactive

**Q.** Which outcome does the source give for `COc1ccc(CC2C(=O)OCC2Cc2ccc3c(c2)OCO3)cc1OC` (stereo not drawn) here?
**A.** inactive

**Q.** With `CCC1C2CC3C4N(C)c5ccccc5C45CC(C2C5O)N3C1O` (stereo not drawn) as the compound, how does the outcome read?
**A.** inactive [setting not given]

**Q.** With `C[C@@]1(C(=O)O)CC[C@]2(C)CC[C@]3(C)C4=CC(=O)c5cc(O)c(O)cc5[C@]4(C)CC[C@@]3(C)[C@@H]2C1` as the compound, how does the outcome read?
**A.** inactive

**Q.** With `COc1ccc2c3c([nH]c2c1)C(C)=NCC3` as the compound, how does the outcome read?
**A.** inactive [setting not given]

**Q.** For `COc1cc2c(cc1OC)[C@@]13CCN4CC5=CCO[C@H]6CC(=O)N2[C@H]1[C@H]6[C@H]5C[C@H]43`, which outcome is on record?
**A.** inactive [setting not given]

**Q.** With `CC1(C)C=C2C(=O)C(C)(C)C(=O)C(C)(C)C2(O)OO1` (stereo not drawn) as the compound, how does the outcome read?
**A.** inactive

**Q.** For `C=C(C)[C@H]1CCC(C)=C[C@@H]1c1c(O)cc(CCCCC)cc1O`, which outcome is on record?
**A.** inactive

**Q.** For `C[C@]12CC[C@H](O)CC1=CC[C@@H]1C2CC[C@]2(C)[C@@H](C3=CC(=O)OC3)CC[C@]12O` (stereo partly drawn), which outcome is on record?
**A.** inactive

**Q.** With `CO[C@H]1[C@H](O)[C@H](O[C@H]2CC[C@]3(C)C4CC[C@]5(C)[C@H](C6=CC(=O)OC6)CC[C@]5(O)C4CC[C@@H]3C2)O[C@@H](C)[C@@H]1O` (stereo partly drawn) as the compound, how does the outcome read?
**A.** inactive

**Q.** With `CC[C@H]1CN2CC[C@H]1C[C@@H]2[C@@H](O)c1ccnc2ccc(OC)cc12` as the compound, how does the outcome read?
**A.** inactive

**Q.** For `OCC(O)Cc1ccc2c(c1)OCO2` (stereo not drawn), which outcome is on record?
**A.** inactive [setting not given]

**Q.** For `COc1cc(C2c3cc4c(c(O)c3CC3COC(=O)C32)OCO4)cc(OC)c1O` (stereo not drawn), which outcome is on record?
**A.** inactive [setting not given]

**Q.** With `O=C1N[C@@H](Cc2ccccc2)CN2CCCC[C@@H]12` as the compound, how does the outcome read?
**A.** inactive

**Q.** Which outcome does the source give for `COc1cc(C2c3cc4c(cc3C(O)C3COC(=O)C23)OCO4)cc(OC)c1O` (stereo not drawn) here?
**A.** inactive

**Q.** For `COc1ccc([C@@]23CC[C@H](O)C[C@@H]2N(C)CC3)cc1OC`, which outcome is on record?
**A.** inactive

**Q.** With `CC(C)[C@@H](C)/C=C/[C@@H](C)[C@H]1CC[C@@H]2[C@]1(C)CCC1[C@]23C=C[C@]2(C[C@@H](O)CC[C@]12C)OO3` (stereo partly drawn) as the compound, how does the outcome read?
**A.** inactive

**Q.** For `C=CCc1cc(OC)c2c(c1)OCO2`, which outcome is on record?
**A.** inactive [setting not given]

**Q.** For `CN1Cc2c(ccc3c2OCO3)[C@@H]2[C@H]1c1cc3c(cc1C[C@@H]2O)OCO3`, which outcome is on record?
**A.** inactive

**Q.** With `COC1CC(O[C@H]2CC[C@]3(C)C4CC[C@]5(C)[C@@H](C6=CC(=O)OC6)CC[C@]5(O)[C@@H]4CC[C@]3(O)C2)OC(C)C1O` (stereo partly drawn) as the compound, how does the outcome read?
**A.** inactive

— PubChem BioAssay AID1347383 (Zoeller Lab, School of Medicine, Boston University, 2020)
